# Test results as given in PubChem BioAssay (EPA / NIEHS).
# Where “and” joins values, the source holds several entries; their conditions need not be identical. Equal values may be shown once. Inconclusive results are not listed. More than one record can exist for a structure, and the calls need not agree. Calls of active or inactive are those of the source. The calls were made as follows, unless noted: active = hit-call score of the fitted dose curve at least 0.9, where 1 is the maximum; inactive = score below 0.9.
# How the values were obtained:
# [1] = target: Glucocorticoid receptor (Homo sapiens) (UniProt P04150); assay: ATG_GR_TRANS: Attagene TRANS-FACTORIAL HepG2 Assay for human Glucocorticoid Receptor (GR) (AID 2282978; active = hit-call score of the fitted dose curve at least 0.9, where 1 is the maximum;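 also: activators score as hits since higher reporter transcript over DMSO is fitted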); conditions: HepG2 Attagene TRANS GR reporter, mRNA transcription
# Sequence of Glucocorticoid receptor (Homo sapiens) (P04150 whole entry, looked up, the tested form may be a part): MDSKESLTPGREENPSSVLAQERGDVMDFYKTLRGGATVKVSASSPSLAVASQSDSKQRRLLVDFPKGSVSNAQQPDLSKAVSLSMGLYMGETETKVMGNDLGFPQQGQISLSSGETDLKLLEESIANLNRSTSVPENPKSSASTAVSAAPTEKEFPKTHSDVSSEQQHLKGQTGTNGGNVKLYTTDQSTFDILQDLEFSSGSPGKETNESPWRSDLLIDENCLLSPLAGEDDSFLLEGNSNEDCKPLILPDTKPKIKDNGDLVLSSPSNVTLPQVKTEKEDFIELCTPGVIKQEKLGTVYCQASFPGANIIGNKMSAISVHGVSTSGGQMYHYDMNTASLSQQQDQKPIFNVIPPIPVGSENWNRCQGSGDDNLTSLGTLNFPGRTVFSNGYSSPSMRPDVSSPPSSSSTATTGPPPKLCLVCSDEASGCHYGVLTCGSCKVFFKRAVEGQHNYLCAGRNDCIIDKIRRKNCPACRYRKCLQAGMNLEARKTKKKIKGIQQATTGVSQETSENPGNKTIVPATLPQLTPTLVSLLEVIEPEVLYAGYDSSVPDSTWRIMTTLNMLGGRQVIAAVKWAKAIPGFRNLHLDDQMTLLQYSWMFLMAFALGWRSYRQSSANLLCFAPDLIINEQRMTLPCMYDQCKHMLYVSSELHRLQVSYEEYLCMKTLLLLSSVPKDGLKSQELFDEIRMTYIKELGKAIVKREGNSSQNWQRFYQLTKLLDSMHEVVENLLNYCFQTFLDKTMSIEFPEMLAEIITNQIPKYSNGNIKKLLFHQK
# In short: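 HepG2 cells transiently transfected with GAL4-UAS reporter units and exogenous GR-Gal4 chimera, dosed 24 h. Reporter mRNA by RT-PCR, FAM labeling, HpaI digest and capillary electrophoresis; gain-of-signal fit versus DMSO.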
# [2] = target: Bile acid receptor (Homo sapiens) (UniProt Q96RI1); assay: ATG_FXR_TRANS: Attagene TRANS-FACTORIAL HepG2 Assay for Farnesoid X Receptor (FXR) (AID 2282979; active = hit-call score of the fitted dose curve at least 0.9, where 1 is the maximum;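 also: hits raise reporter mRNA above DMSO so AC50 marks FXR activation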); conditions: HepG2 Attagene TRANS FXR-GAL4 reporter transcription
# Sequence of Bile acid receptor (Homo sapiens) (Q96RI1 whole entry, looked up, the tested form may be a part): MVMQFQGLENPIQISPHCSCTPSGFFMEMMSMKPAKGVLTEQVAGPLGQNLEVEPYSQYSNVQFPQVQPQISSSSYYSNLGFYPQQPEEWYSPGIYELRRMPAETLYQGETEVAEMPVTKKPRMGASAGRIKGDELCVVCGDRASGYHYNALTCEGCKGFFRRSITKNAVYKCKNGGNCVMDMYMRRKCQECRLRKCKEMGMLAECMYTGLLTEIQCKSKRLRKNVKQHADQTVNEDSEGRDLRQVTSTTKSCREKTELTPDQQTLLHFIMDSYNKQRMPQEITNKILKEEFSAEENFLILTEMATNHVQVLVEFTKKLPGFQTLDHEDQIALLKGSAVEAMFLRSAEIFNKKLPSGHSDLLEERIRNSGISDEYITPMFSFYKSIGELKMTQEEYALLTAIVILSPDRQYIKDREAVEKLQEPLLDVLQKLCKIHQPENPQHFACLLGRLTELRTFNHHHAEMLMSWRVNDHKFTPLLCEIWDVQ
# In short: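 After 24 h chemical treatment of transfected HepG2 cells, GAL4-UAS reporter transcripts driven by an exogenous FXR-GAL4 fusion were measured by RT-PCR and capillary electrophoresis. Increases over DMSO were fitted.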
# [3] = ATG_M_06_TRANS: Attagene TRANS-FACTORIAL HepG2 Assay for M06 Transcription Factor (Internal Marker) (AID 2282983; active = hit-call score of the fitted dose curve at least 0.9, where 1 is the maximum); conditions: HepG2 Attagene TRANS M06 internal marker reporter
# In short: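 Internal-marker background readout from a multiplexed TRANS reporter system in HepG2; 24 h dosing; mRNA induction quantified by RT-PCR plus capillary electrophoresis fluorescence; DMSO as negative control and baseline.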
# [4] = ATG_M_32_TRANS: Attagene TRANS-FACTORIAL HepG2 Assay for M32 Transcription Factor (Internal Marker) (AID 2282984; active = hit-call score of the fitted dose curve at least 0.9, where 1 is the maximum;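 also: transcript level of a background control reporter unit measured by RT-PCR and capillary electrophoresis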); conditions: HepG2 Attagene TRANS M32 internal marker reporter
# In short: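 Capillary electrophoresis of 6-FAM-labelled reporter fragments gives the signal; data fitted for gain over DMSO negative control. Source: HepG2 cells bearing transient multiple reporter transcription units, 24 h exposure.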
# [5] = target: Nuclear receptor subfamily 4 group A member 2 (Homo sapiens) (UniProt P43354); assay: ATG_NURR1_TRANS: Attagene TRANS-FACTORIAL HepG2 Assay for human Nuclear Receptor Related Protein 1 (NURR1) (AID 2282985; active = hit-call score of the fitted dose curve at least 0.9, where 1 is the maximum); conditions: HepG2 Attagene TRANS reporter, mRNA readout
# In short: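 HepG2 / transient MRTU transfection / 24 h compound exposure / RT-PCR + CE fluorescence of reporter mRNA / gain-of-signal vs DMSO.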
# [6] = target: Transcriptional activator Myb (Homo sapiens) (UniProt P10242); assay: ATG_Myb_CIS: Attagene CIS-FACTORIAL HepG2 Assay for human Myeloblastosis (Myb) Proto-Oncogene Transcription Factor (AID 2282986); conditions: HepG2 Attagene CIS-FACTORIAL Myb reporter transcription; actives raise or lower the signal
# Sequence of Transcriptional activator Myb (Homo sapiens) (P10242 whole entry, looked up): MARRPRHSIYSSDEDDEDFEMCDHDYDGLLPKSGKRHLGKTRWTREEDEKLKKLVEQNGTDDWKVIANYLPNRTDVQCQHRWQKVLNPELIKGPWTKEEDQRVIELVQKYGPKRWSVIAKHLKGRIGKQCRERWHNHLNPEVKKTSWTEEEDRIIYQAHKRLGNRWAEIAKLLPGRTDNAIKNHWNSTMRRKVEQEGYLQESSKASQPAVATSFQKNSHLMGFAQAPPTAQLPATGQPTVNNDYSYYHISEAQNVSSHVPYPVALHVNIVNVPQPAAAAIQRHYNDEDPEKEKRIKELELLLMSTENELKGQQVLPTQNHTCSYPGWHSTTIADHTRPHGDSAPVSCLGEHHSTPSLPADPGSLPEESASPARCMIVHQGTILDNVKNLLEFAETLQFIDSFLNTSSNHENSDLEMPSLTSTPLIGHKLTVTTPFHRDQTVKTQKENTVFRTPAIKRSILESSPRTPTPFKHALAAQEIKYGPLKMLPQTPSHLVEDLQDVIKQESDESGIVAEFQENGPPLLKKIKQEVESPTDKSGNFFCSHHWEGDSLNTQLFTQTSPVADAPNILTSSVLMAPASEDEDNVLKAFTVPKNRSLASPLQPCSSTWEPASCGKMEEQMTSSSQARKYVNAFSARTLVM
# In short: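 Transiently transfected HepG2 cells carrying a multiplexed cis-promoter reporter set report endogenous Myb activity after 24 h compound exposure. Reporter mRNA is read by RT-PCR with capillary electrophoresis of fluorescent products, fitted bidirectionally against DMSO.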
# [7] = ATG_NFI_CIS: Attagene CIS-FACTORIAL HepG2 Assay for human Nuclear Factor I (NFI) (AID 2282989); conditions: HepG2 cis-regulatory reporter, NFI response element transcription; actives raise or lower the signal
# In short: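 Reporter transcription driven by endogenous transcription factors in HepG2 cells; 24 h treatment. Quantitation by labelled RT-PCR fragments on capillary electrophoresis, gain- or loss-of-signal relative to DMSO.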
# [8] = ATG_NF_kB_CIS: Attagene CIS-FACTORIAL HepG2 Assay for human Nuclear Factor Kappa B (NF-kB) (AID 2282991); conditions: HepG2 Attagene cis-factorial NF-kB reporter mRNA; actives raise or lower the signal
# In short: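 HepG2 cells transfected with cis-promoter-driven reporter units, so endogenous transcription factor activity is measured. Reporter mRNA quantified 24 h after dosing by RT-PCR and capillary electrophoresis, with bidirectional fitting against DMSO.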
# [9] = ATG_NRF2_ARE_CIS: Attagene CIS-FACTORIAL HepG2 Assay for human Nuclear Factor Erythroid 2 Related Factor 2 (NFR2) response to Antioxidant Response Elements (ARE) (AID 2282992); conditions: HepG2 Attagene ARE/NRF2 reporter, transcription factor activity; actives raise or lower the signal;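 as to AC50: reporter mRNA level measured by RT-PCR and capillary electrophoresis fluorescence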
# In short: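 HepG2 cells transiently transfected with multiplexed cis-element reporter constructs, 24 h after chemical dosing; reporter mRNA quantified by RT-PCR, fluorescent primer extension, HpaI digestion and capillary electrophoresis. Bidirectional fit relative to DMSO.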
# [10] = ATG_Oct_MLP_CIS: Attagene CIS-FACTORIAL HepG2 Assay for human Octamer-Binding Transcription Factor (Oct) (AID 2282993); conditions: HepG2 Attagene cis-factorial Oct reporter, mRNA; actives raise or lower the signal
# In short: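 Transfected HepG2 cells, 24 h treatment. Reporter mRNA quantified by RT-PCR–capillary electrophoresis; bidirectional fitting against DMSO.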
# [11] = target: Cellular tumor antigen p53 (Homo sapiens) (UniProt P04637); assay: ATG_p53_CIS: Attagene CIS-FACTORIAL HepG2 Assay for human p53 Transcription Factor (AID 2282994); conditions: HepG2 p53 cis-element reporter, Attagene mRNA; actives raise or lower the signal
# Sequence of Cellular tumor antigen p53 (Homo sapiens) (P04637 whole entry, looked up): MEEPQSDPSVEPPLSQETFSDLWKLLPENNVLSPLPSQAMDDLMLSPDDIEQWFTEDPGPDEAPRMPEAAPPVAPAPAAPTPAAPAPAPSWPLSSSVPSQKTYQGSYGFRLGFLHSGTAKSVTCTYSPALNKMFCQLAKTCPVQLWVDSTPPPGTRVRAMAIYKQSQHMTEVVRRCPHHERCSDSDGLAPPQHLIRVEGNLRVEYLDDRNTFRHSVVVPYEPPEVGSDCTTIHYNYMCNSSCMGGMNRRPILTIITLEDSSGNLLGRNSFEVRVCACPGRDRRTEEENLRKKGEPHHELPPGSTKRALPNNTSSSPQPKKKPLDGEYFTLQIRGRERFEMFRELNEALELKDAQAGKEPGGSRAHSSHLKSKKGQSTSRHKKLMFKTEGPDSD
# In short: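 HepG2 cells transiently transfected with cis-regulated multiple reporter transcription units, dosed 24 h. Reporter mRNA measured by RT-PCR, 6-FAM primer extension, HpaI digestion and capillary electrophoresis; bidirectional fit relative to DMSO.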
# [12] = target: Oxysterols receptor LXR-beta (Homo sapiens) (UniProt P55055); assay: ATG_LXRb_TRANS: Attagene TRANS-FACTORIAL HepG2 Assay for human Liver X Receptor beta (LXRb) (AID 2282981; active = hit-call score of the fitted dose curve at least 0.9, where 1 is the maximum); conditions: HepG2 Attagene TRANS GAL4-LXRb reporter, mRNA
# Sequence of Oxysterols receptor LXR-beta (Homo sapiens) (P55055 whole entry, looked up, the tested form may be a part): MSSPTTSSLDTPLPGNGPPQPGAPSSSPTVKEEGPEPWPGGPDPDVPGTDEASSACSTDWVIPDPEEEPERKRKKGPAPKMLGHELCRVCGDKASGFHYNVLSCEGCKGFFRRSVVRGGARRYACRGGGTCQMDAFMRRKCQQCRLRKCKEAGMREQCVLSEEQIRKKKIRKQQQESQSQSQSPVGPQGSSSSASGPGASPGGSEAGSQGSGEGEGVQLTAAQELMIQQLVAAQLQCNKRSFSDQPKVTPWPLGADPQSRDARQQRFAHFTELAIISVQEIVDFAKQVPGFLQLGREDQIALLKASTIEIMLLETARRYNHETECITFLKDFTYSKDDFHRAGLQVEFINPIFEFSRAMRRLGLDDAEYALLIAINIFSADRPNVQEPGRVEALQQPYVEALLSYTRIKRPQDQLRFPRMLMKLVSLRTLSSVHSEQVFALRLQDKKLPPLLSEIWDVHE
# In short: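 Gain-of-signal mRNA reporter endpoint, DMSO as negative control. Transiently transfected HepG2 cells carrying the NR-Gal4 chimera and GAL4-UAS reporter units were treated 24 h; transcripts quantified by RT-PCR and capillary electrophoresis fluorescence.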
# [13] = target: Hepatocyte nuclear factor 4-alpha (Homo sapiens) (UniProt P41235); assay: ATG_HNF4a_TRANS: Attagene TRANS-FACTORIAL HepG2 Assay for human Hepatocyte Nuclear Factor 4 alpha (HNF4a) (AID 2282982; active = hit-call score of the fitted dose curve at least 0.9, where 1 is the maximum); conditions: HepG2 HNF4a transactivation reporter, mRNA readout
# Sequence of Hepatocyte nuclear factor 4-alpha (Homo sapiens) (P41235 whole entry, looked up, the tested form may be a part): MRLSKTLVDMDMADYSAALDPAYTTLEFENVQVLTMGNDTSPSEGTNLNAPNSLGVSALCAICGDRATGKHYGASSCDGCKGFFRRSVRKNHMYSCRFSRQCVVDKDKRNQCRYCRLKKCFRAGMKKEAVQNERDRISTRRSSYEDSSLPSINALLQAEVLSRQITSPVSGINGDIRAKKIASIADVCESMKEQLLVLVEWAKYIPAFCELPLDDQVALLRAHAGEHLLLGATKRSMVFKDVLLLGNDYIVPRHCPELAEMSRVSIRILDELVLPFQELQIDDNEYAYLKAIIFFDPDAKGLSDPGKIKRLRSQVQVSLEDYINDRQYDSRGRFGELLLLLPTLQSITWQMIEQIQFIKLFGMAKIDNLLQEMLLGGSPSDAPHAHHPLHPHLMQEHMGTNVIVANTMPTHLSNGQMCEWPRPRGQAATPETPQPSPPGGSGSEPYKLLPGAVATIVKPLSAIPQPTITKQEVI
# In short: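 Gain-of-signal mRNA induction, relative to DMSO vehicle, was read after 24 h compound treatment of HepG2 cells bearing transfected GAL4-UAS reporters. Detection used RT-PCR, 6-FAM primer extension and capillary electrophoresis.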
# [14] = target: Nuclear respiratory factor 1 (Homo sapiens) (UniProt Q16656); assay: ATG_NRF1_CIS: Attagene CIS-FACTORIAL HepG2 Assay for human Nuclear Respiratory Factor 1 (NRF1) Orphan Gene (AID 2282987); conditions: HepG2 NRF1 cis-element reporter, Attagene multiplex; actives raise or lower the signal
# Sequence of Nuclear respiratory factor 1 (Homo sapiens) (Q16656 whole entry, looked up): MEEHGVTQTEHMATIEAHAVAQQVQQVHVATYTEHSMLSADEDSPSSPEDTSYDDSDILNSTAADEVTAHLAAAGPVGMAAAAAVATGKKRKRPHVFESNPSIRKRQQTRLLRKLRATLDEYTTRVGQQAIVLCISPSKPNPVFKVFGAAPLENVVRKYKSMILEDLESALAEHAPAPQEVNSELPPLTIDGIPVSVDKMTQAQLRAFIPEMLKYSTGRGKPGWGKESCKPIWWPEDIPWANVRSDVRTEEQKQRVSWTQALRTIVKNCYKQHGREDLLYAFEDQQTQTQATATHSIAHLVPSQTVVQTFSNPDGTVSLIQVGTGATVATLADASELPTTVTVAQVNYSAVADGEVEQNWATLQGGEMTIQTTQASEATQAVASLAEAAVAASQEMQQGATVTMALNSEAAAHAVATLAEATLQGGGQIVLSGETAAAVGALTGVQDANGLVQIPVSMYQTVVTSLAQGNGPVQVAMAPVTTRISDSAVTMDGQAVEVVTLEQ
# In short: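 HepG2 cells transiently transfected with multiple cis-regulated reporter units, exposed 24 h. Reporter mRNAs measured by RT-PCR, fluorescent labelling, HpaI digestion and capillary electrophoresis; bidirectional fitting against DMSO.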
# [15] = target: Myc proto-oncogene protein (Homo sapiens) (UniProt P01106); assay: ATG_Myc_CIS: Attagene CIS-FACTORIAL HepG2 Assay for human Myelocytomatosis (Myc) Proto-Oncogene Transcription Factor (AID 2282990); conditions: HepG2, Attagene cis-reporter transcription factor activity; actives raise or lower the signal
# Sequence of Myc proto-oncogene protein (Homo sapiens) (P01106 whole entry, looked up, the tested form may be a part): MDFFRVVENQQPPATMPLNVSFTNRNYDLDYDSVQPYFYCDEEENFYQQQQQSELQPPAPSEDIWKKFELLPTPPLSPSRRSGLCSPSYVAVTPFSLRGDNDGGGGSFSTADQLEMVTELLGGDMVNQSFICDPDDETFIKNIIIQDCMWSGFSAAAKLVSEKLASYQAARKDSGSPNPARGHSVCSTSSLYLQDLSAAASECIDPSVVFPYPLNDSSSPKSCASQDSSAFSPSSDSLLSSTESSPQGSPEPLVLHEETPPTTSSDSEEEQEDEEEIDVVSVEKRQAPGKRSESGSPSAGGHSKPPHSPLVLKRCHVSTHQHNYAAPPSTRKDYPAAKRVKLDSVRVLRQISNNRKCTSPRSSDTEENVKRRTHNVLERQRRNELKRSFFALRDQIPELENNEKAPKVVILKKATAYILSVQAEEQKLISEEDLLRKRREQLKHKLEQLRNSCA
# In short: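 Read-out: fluorescent reporter mRNA fragments resolved by capillary electrophoresis after RT-PCR. Human HepG2 liver cells carried transfected cis-element reporter units and were dosed for 24 h. Gain or loss of signal fitted relative to DMSO baseline.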
# [16] = BSK_3C_TissueFactor: BioMAP Diversity Plus: 3C Assay for Tissue Factor Biomarker Activity (AID 2282997); conditions: BioMAP 3C HUVEC, tissue factor biomarker readout; actives raise or lower the signal
# In short: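 Endothelial monolayers (human umbilical vein, primary) are dosed, incubated 24 h, and assayed for Tissue Factor by ELISA; DMSO serves as negative control for bidirectional fitting.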
# [17] = BSK_3C_uPAR: BioMAP Diversity Plus: 3C Assay for Urokinase-type plasminogen activator receptor (uPAR) Biomarker Activity (AID 2282998); conditions: BioMAP 3C HUVEC, uPAR biomarker ELISA; actives raise or lower the signal
# In short: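 Readout: ELISA for surface uPAR. System: human umbilical vein endothelial primary cells, 24 h after chemical exposure. Analysis: bidirectional fit, DMSO baseline.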
# [18] = BSK_3C_VCAM1: BioMAP Diversity Plus: 3C Assay for Vascular cell adhesion molecule 1 (VCAM1) Biomarker Activity (AID 2282999); conditions: BioMAP 3C HUVEC, VCAM1 ELISA, cytokine-stimulated; actives raise or lower the signal
# In short: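 Human umbilical vein endothelial cells (3C system), biomarker read by ELISA 24 h after dosing; bidirectional fit against DMSO baseline. Cytotoxicity tracked by SRB total-protein staining in parallel cultures at biomarker time.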
# [19] = target: Oxysterols receptor LXR-alpha (Homo sapiens) (UniProt Q13133); assay: ATG_LXRa_TRANS: Attagene TRANS-FACTORIAL HepG2 Assay for human Liver X Receptor alpha (LXRa) (AID 2282980; active = hit-call score of the fitted dose curve at least 0.9, where 1 is the maximum); conditions: HepG2 Attagene TRANS reporter, LXRa transactivation
# Sequence of Oxysterols receptor LXR-alpha (Homo sapiens) (Q13133 whole entry, looked up, the tested form may be a part): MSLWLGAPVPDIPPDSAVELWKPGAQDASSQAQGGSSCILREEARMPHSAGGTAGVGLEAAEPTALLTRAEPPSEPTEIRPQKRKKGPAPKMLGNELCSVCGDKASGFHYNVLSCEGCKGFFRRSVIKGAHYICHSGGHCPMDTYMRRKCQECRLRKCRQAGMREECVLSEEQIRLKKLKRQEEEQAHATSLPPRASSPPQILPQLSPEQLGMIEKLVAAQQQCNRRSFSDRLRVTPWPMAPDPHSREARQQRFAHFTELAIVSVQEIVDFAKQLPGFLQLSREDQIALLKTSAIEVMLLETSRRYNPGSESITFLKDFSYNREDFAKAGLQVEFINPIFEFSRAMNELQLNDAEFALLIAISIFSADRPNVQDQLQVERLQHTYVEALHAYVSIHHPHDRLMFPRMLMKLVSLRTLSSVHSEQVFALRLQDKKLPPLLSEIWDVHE
# In short: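 In this multiplexed TRANS system, compounds act on HepG2 cells carrying GAL4-UAS reporter units and a receptor-GAL4 fusion for 24 h. Induced reporter RNA is amplified, fluorescently labelled and sized by capillary electrophoresis, with DMSO as baseline.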
# [20] = target: Estrogen-related receptor gamma (Homo sapiens) (UniProt P62508); assay: ATG_ERRg_TRANS: Attagene TRANS-FACTORIAL HepG2 Assay for human Estrogen-Related Receptor gamma (ERRg) (AID 2282977; active = hit-call score of the fitted dose curve at least 0.9, where 1 is the maximum;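 also: hits increase reporter signal over DMSO so potencies reflect activators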); conditions: HepG2 Attagene TRANS reporter, ERRg transactivation
# In short: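 Transient HepG2 transfectants, 24 h compound exposure, GAL4-UAS reporter mRNA by RT-PCR/6-FAM labelling/capillary electrophoresis; positive direction vs DMSO.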
structure (smiles),measurement,setting,value
C=C/C(C)=C/C/C=C(\C)CCC=C(C)C,outcome,[1],inactive
same,outcome,[2],inactive
same,outcome,[3],inactive
same,outcome,[4],inactive
same,outcome,[5],inactive
same,outcome,[6],inactive
same,outcome,[7],inactive
same,AC50,[8],100 µM (active)
same,AC50,[9],67.1 µM (active)
same,outcome,[10],inactive
same,outcome,[11],inactive
CC=CC(=O)C1=C(C)C=CCC1(C)C,outcome,[1],inactive
same,outcome,[2],inactive
same,outcome,[12],inactive
same,outcome,[13],inactive
same,outcome,[5],inactive
same,outcome,[6],inactive
same,outcome,[14],inactive
same,outcome,[15],inactive
same,outcome,[8],inactive
same,outcome,[9],inactive
same,outcome,[10],inactive
same,outcome,[16],inactive
same,outcome,[17],inactive
same,outcome,[18],inactive
CC(=O)c1ccc2ccccc2c1,outcome,[1],inactive
same,outcome,[2],inactive
same,outcome,[19],inactive
same,outcome,[5],inactive
same,outcome,[6],inactive
same,outcome,[14],inactive
same,outcome,[7],inactive
same,outcome,[15],inactive
same,outcome,[9],inactive
same,outcome,[10],inactive
CC(C)C(=O)OCC=Cc1ccccc1,outcome,[1],inactive
same,outcome,[2],inactive
same,outcome,[13],inactive
same,outcome,[4],inactive
same,outcome,[5],inactive
same,outcome,[6],inactive
same,outcome,[14],inactive
same,outcome,[15],inactive
same,outcome,[8],inactive
same,AC50,[9],59.3 µM (active)
same,outcome,[10],inactive
C#C[C@]1(O)CC[C@H]2[C@@H]3CCc4cc(O)ccc4[C@H]3CC[C@@]21C,outcome,[1],inactive
same,outcome,[19],inactive
same,outcome,[12],inactive
same,outcome,[13],inactive
same,outcome,[3],inactive
same,outcome,[4],inactive
same,outcome,[5],inactive
same,AC50,[6],156 µM (active) and 172 µM (active)
same,outcome,[6],inactive
same,AC50,[14],152 µM (active) and 138 µM (active)
same,outcome,[14],inactive
same,AC50,[7],26.4 µM (active) and 72.3 µM (active) and 48.5 µM (active)
same,outcome,[7],inactive
same,AC50,[15],146 µM (active) and 61.6 µM (active)
same,outcome,[15],inactive
same,AC50,[8],162 µM (active)
same,outcome,[8],inactive
same,AC50,[9],187 µM (active)
same,outcome,[9],inactive
same,AC50,[10],27.1 µM (active) [middle of 4 runs]
same,outcome,[10],inactive
same,AC50,[11],30 µM (active) [middle of 4 runs]
same,outcome,[11],inactive
same,AC50,[16],5.38 µM (active)
same,AC50,[17],6.34 µM (active)
same,outcome,[18],inactive
O=S(=O)(O)c1cc(S(=O)(=O)O)c2c(N=Nc3ccccc3)c(O)ccc2c1,outcome,[1],inactive
same,outcome,[2],inactive
same,outcome,[19],inactive
same,outcome,[12],inactive
same,outcome,[3],inactive
same,outcome,[6],inactive
same,outcome,[14],inactive
same,outcome,[7],inactive
same,outcome,[8],inactive
same,outcome,[9],inactive
same,outcome,[10],inactive
same,outcome,[11],inactive
C=C(C)C(N)=O,outcome,[20],inactive
same,outcome,[13],inactive
same,outcome,[3],inactive
same,outcome,[6],inactive
same,outcome,[14],inactive
same,outcome,[7],inactive
same,outcome,[15],inactive
same,outcome,[8],inactive
same,outcome,[9],inactive
same,outcome,[10],inactive
same,outcome,[11],inactive
same,outcome,[16],inactive
same,outcome,[17],inactive
same,outcome,[18],inactive
O=C1OCc2ccccc21,outcome,[1],inactive
same,outcome,[2],inactive
same,outcome,[13],inactive
same,outcome,[4],inactive
same,outcome,[6],inactive
same,outcome,[14],inactive
same,outcome,[7],inactive
same,outcome,[15],inactive
same,outcome,[8],inactive
same,outcome,[9],inactive
same,outcome,[10],inactive
same,outcome,[11],inactive
CC(C)(C)c1cc(CCC(=O)OCCSCCOC(=O)CCc2cc(C(C)(C)C)c(O)c(C(C)(C)C)c2)cc(C(C)(C)C)c1O,outcome,[1],inactive
same,outcome,[19],inactive
same,outcome,[12],inactive
same,outcome,[13],inactive
same,outcome,[4],inactive
same,outcome,[5],inactive
same,outcome,[6],inactive
same,outcome,[14],inactive
same,outcome,[7],inactive
same,outcome,[15],inactive
same,outcome,[8],inactive
same,outcome,[9],inactive
same,outcome,[10],inactive
same,outcome,[11],inactive
